Source: PubChem BioAssay AID651997 (Sanford-Burnham Center for Chemical Genomics, 2013)
The whole screen tested about 2,400 compounds, of which about 700 (29%) were called active.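 Rule for the calls: active = inhibition of at least 50%; inactive = the rest.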 These entries were drawn from the full list.

The molecules below were run against G-protein coupled receptor 183 (Homo sapiens) (UniProt P32249) (assay: EBI2 antagonist hit retest, beta-arrestin, confirmation, cell-based, single concentration, luminescence, 7a,25-OHC stimulation (AID 651997)). Settings: 7a,25-OHC antagonism, at 5 µM, hits give high values.
Sequence of G-protein coupled receptor 183 (Homo sapiens) (P32249 whole entry, looked up): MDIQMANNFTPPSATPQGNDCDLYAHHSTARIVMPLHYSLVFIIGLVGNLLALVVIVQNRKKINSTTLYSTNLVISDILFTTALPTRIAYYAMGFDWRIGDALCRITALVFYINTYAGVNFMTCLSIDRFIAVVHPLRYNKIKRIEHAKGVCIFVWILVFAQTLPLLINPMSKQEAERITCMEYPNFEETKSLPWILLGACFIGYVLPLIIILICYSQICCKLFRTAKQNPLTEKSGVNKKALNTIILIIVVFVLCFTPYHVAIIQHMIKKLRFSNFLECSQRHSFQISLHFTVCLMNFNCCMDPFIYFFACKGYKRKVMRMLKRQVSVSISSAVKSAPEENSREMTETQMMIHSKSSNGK

Structure (SMILES) | inhibition
CCC(C)(C)NC(=O)c1cc([N+](=O)[O-])ccc1N1CCCCC1 | 42.4% (inactive)
CCOc1ccc(CN(Cc2ccco2)S(=O)(=O)c2ccc(-n3cnnn3)c(OC)c2)cc1 | 24.7% (inactive)
COc1ccccc1N1CCN(C(=O)c2cc(-c3ccc(Br)cc3)on2)CC1 | 20.4% (inactive)
O=C(CC(c1ccccc1)c1ccccc1)NCC(O)c1ccc([N+](=O)[O-])cc1 (configuration not stated) | 32.1% (inactive)
Cc1ccc(OCCNC(=O)CCNS(=O)(=O)c2ccc(Br)cc2)cc1 | 17.6% (inactive)
O=C(C(c1ccccc1)c1ccccc1)N1CCN(CC(O)COc2ccccc2)CC1 (configuration not stated) | 15.3% (inactive)
CCOC(=O)N1CCN(C(=O)COc2ccc(Br)cc2)CC1 | 75.6% (active)
COc1ccc(OCC(=O)N2CCN(C(=O)COc3ccccc3)CC2)cc1 | 24.9% (inactive)
COc1ccc([C@H]2CC(=O)C=C(/C=C/c3ccc(Cl)cc3)C2)cc1 | 20.8% (inactive)
O=C(c1cc2ccccc2o1)N1CCN(S(=O)(=O)c2ccc(Cl)s2)CC1 | 70.7% (active)
CC(C)Cc1ccc(-c2cc3nc(NCc4cccc(Cl)c4)ccn3n2)cc1 | 51.8% (active)
Cc1ccc(S(=O)(=O)N2CCN(C(=O)CSc3cc(C)ccc3C)CC2)c(C)c1 | 33.4% (inactive)
CC1(Cc2ccccc2C#N)C(=O)Nc2ccc(-c3ccc4[nH]ccc4c3)cc21 (configuration not stated) | 31.6% (inactive)
O=C(CCNS(=O)(=O)c1ccccc1)NCCSc1ccc(Br)cc1 | 12.7% (inactive)
COc1cccc(NC(=O)Cn2c3ccc(F)cc3c3nc4n(c(=O)c32)CCS4)c1 | 41.9% (inactive)
O=C(/C=C/c1cccc(C(F)(F)F)c1)N1CCN(c2ccccn2)CC1 | 28.2% (inactive)
COc1ccc(NC(=O)N2CCC(Cc3ccccc3)CC2)cc1 | 55% (active)
CCOc1ccc(CCN2C(=S)N([C@@H](CC(C)C)CN3CCC[C@@H]3CN3C(=S)NC[C@@H]3Cc3ccc(O)cc3)C[C@@H]2Cc2ccc(O)cc2)cc1 | 26.9% (inactive)
Cc1nc2ccc(C(=O)N3CCN(c4ccccc4)CC3)cc2s1 | 40.5% (inactive)
COc1cc(/C=C(\C#N)C(=O)Nc2ccc3ccccc3c2)c([N+](=O)[O-])cc1OC | 48.2% (inactive)
COc1ccc(C(c2nnnn2C2CCCC2)N2CCN(C/C=C/c3ccccc3)CC2)cc1 (configuration not stated) | 39.9% (inactive)
Cc1cccc(N=C2NC(=O)/C(=C/c3cn(C)c4ccccc34)S2)c1 | 33.9% (inactive)

Structure (SMILES) | inhibition
Cc1ccc(S(=O)(=O)NCCNC(C)c2ccc(Br)cc2)cc1 (configuration not stated) | 9.45% (inactive)
CN1CCc2ccccc2C1Cc1ccccc1NC(=O)c1sc2ccccc2c1Cl (configuration not stated) | 14% (inactive)
Cc1ccc(S(=O)(=O)N2CCN(CC(=O)N/N=C/c3ccc(Br)s3)CC2)cc1 | 41.9% (inactive)
Fc1ccccc1/C=N/Nc1cc(N2CCCCC2)ncn1 | 55% (active)
Cc1nc(-c2ccccc2)sc1C(=O)/C=C/c1ccccc1 | 52.2% (active)
COc1ccc(-c2cn(-c3ccc(OC)cc3)c(=S)[nH]2)cc1 | 68% (active)
O=C(c1cc2cc(F)ccc2[nH]1)N1CCN(c2ccc(F)cc2)CC1 | 43.5% (inactive)
Cc1ccc(N2CC(C(=O)Nc3ccc(S(=O)(=O)N4CCCC4)cc3)CC2=O)cc1C (configuration not stated) | 34.7% (inactive)
CCN1CCN(C(=O)CSc2ccc(C)cc2)CC1 | 27.6% (inactive)
CCCC1CCC(=NNC(=S)NCCc2ccccc2)CC1 (configuration not stated) | 23.4% (inactive)
Cc1cc(C)c2c(=O)n3c(nc2c1)C(CC(C)C)NC(=O)c1cc2ccccc2cc1-3 (configuration not stated) | 61.4% (active)
CCOC(=O)N1CCN(C(=O)COc2ccc(Cl)cc2C)CC1 | 30.2% (inactive)
c1ccc(C(c2ccccc2)N2CCN(Cc3nnnn3C3CCCCC3)CC2)cc1 | 34% (inactive)
O=C(NCc1ccc(Cl)cc1)C1CCN(S(=O)(=O)c2cccs2)CC1 | 23% (inactive)
COc1ccccc1N1CCN(C(=O)c2cc(=O)c3cc(C)ccc3o2)CC1 | 76% (active)
COc1cccc(-c2cc(C(=O)N3CCN(c4ccccc4OC)CC3)no2)c1 | 42.9% (inactive)
O=C(CSc1ccccc1)Nc1cc(Cl)ccc1Oc1ccccc1 | 45% (inactive)
O=C(/C=C/c1ccc(Cl)cc1)N1CCN(c2ccccc2[N+](=O)[O-])CC1 | 88.6% (active)
Cc1cccc(N2CCN(C(=O)c3cc4c(=O)[nH]c5ccccc5c4n3C)CC2)c1C | 75.1% (active)
O=c1[nH]c(CN2CCN(S(=O)(=O)c3ccc4c(c3)OCCO4)CC2)nc2sc3c(c12)CCCC3 | 27.9% (inactive)
Cc1cc(OCCOc2cccc3cccnc23)c(C)cc1Cl | 38.3% (inactive)
N#CC(=C1CCCC1)c1nc(-c2ccc(Cl)cc2)cs1 | 54.8% (active)

Structure (SMILES) | inhibition
Cc1cs/c(=N\N=C\c2ccc(O)cc2)n1Cc1ccco1 | 34.7% (inactive)
CCC(c1nnc(SCC(=O)NNC(=O)c2ccccc2)n1Cc1ccccc1)N(C)C (configuration not stated) | 35.9% (inactive)
COc1ccc(OC)c(C(=O)c2coc3ccc(O)c(CN4CCOCC4)c23)c1 | 22.3% (inactive)
O=C(COc1ccc(Cl)cc1)N1CCN(c2cccc(C(F)(F)F)c2)CC1 | 68% (active)
O=C(CCc1ccccc1)NNC(=O)COc1ccc(Cl)cc1 | 17.4% (inactive)
COc1ccccc1CCNC(=O)C1CCN(C(=O)/C=C/c2ccccc2)CC1 | 64.2% (active)
COc1ccc(-c2cc(NC=O)c3ncc(-c4cccc(C(=O)N(C)C)c4)n3c2)c(OC)c1 | 23.2% (inactive)
Cc1ccc2oc(=O)c3cnn(CC(=O)N4CCCCCC4)c3c2c1 | 31% (inactive)
COc1ccc(-c2cc(C3CCN(c4ncccc4[N+](=O)[O-])CC3)[nH]n2)cc1 | 32.3% (inactive)
O=C(c1cc2ccccc2s1)N1CCN(c2ccccn2)CC1 | 55.7% (active)
COc1ccc(OCC(=O)N2CCN(C(=O)c3cccs3)CC2)cc1 | 30.8% (inactive)
O=C(NCc1ccc(Cl)cc1)c1cc(=O)nc2sc(-c3ccccc3)nn12 | 36% (inactive)
COc1ccc(CNC(=O)CN(c2ccc(OC)c(Cl)c2)S(=O)(=O)c2ccc(C)cc2)cc1 | 6.43% (inactive)
CC(=O)/C(=N\Nc1ccc(Cl)cc1Cl)Sc1cccc2cccnc12 | 43.2% (inactive)
Cc1cccc(C)c1-n1nnnc1C(CCc1ccccc1)N1CCN(C/C=C/c2ccccc2)CC1 (configuration not stated) | 8.65% (inactive)
COc1ccc(-n2c(Cc3cccn3C)nnc2SCC(=O)Nc2cc(C)cc(C)c2)cc1 | 7.81% (inactive)
CCOc1ccc(C(C)=O)cc1COC(=O)c1cnc(Cl)c(Cl)c1 | 14.3% (inactive)
O=C(NCCCc1ccccc1)C1CCC(=O)N(CCc2ccc(Cl)cc2)C1 (configuration not stated) | 41.6% (inactive)
N#Cc1ccc(C2=CC(=O)C[C@H](c3ccc(Cl)cc3)C2)cc1 | 53.7% (active)
COc1ccc([C@H]2CC(=O)C=C(c3ccc(C)cc3)C2)cc1 | 56.3% (active)
Cc1ccc2oc(=O)c3cnn(CC(=O)N(Cc4ccco4)C4CCCCC4)c3c2c1 | 76.3% (active)
O=C(NNC(=O)c1ccc2ccccc2c1)c1ccc(Cl)cc1 | 26.7% (inactive)

Structure (SMILES) | inhibition
Cc1cccc(-n2c(O)c(C=Nc3ccccc3N)c(=O)[nH]c2=O)c1 | 13.2% (inactive)
COc1cccc(NC(=O)Cn2c3ccccc3c3nc4n(c(=O)c32)CCS4)c1 | 30.1% (inactive)
COc1ccc2cc(C3=CC(=O)C[C@H](c4ccc5c(c4)OCO5)C3)ccc2c1 | 51.4% (active)
O=C(Nc1ncc2c(n1)CC(c1ccco1)CC2=O)c1ccc(Cl)cc1 (configuration not stated) | 10.5% (inactive)
Cc1ccc(-c2nn(-c3ccccc3)cc2/C=C/C(=O)Nc2cccc(S(N)(=O)=O)c2)cc1 | 25.3% (inactive)
O=C(c1ccc(-n2cnnn2)cc1)N1CCN(C(c2ccccc2)c2ccccc2)CC1 | 55.9% (active)
FC(F)(F)Oc1ccccc1C(c1nnnn1C1CCCCC1)N1CCN(C/C=C/c2ccccc2)CC1 (configuration not stated) | 23% (inactive)
COc1ccc(/C=C/C(=O)c2ccc(OC)cc2O)cc1 | 41.6% (inactive)
CCN(CC(=O)NCc1cccs1)C(=O)/C=C/c1ccc(C)cc1 | 85.2% (active)
COc1ccc(C(C(=O)NC2CCCCC2)N(C(=O)c2snc(C(N)=O)c2N)c2ccccc2OC)cc1 (configuration not stated) | 57% (active)
COc1ccc(-c2nc(N)ncc2-c2ccc(Cl)cc2)c(O)c1 | 58.9% (active)
Cc1ccc(CSCCNC(=O)CN(c2ccc(F)cc2)S(C)(=O)=O)cc1 | 23.3% (inactive)
CC(=O)c1nn(-c2ccc(C)cc2)cc1C(=O)c1cccc(Br)c1 | 45.6% (inactive)
O=C(/C=C/c1cccc([N+](=O)[O-])c1)N1CCN(Cc2ccccc2)CC1 | 29.4% (inactive)
Cc1ccc(O/C=C2\OC(=O)c3ccccc32)cc1 | 16% (inactive)
Cc1ccc(OCC(=O)N2CCN(C(=O)c3cccnc3)CC2)cc1 | 17.6% (inactive)
Cc1cc(Cl)c2oc(C(=O)N3CCC(O)(c4ccccc4)CC3)c(C)c2c1 | 43.3% (inactive)
COc1ccc(C(=O)/C=C/c2ccc(OC3CSC3)cc2)cc1 | 25.8% (inactive)
O=C(COc1ccc(Cl)cc1)N1CCN(S(=O)(=O)c2ccc(Cl)cc2)CC1 | 72.8% (active)
CC1CCc2sc3nc(N4CCN(CCO)CC4)n4ncnc4c3c2C1 (configuration not stated) | 67.9% (active)
N#Cc1ccc(C(c2nnnn2CCc2ccccc2)N2CCCCCC2)cc1 (configuration not stated) | 34.1% (inactive)
